Test [1] in a line: ACEA_ER_80hr: ACEA Biosciences xCELLigence Real-Time Cell Analysis on Estrogen Receptor Agonism for Proliferation (AID 2282667; active means hit-call score of the fitted dose curve at least 0.9, where 1 is the maximum). To be noted: T47D proliferation, impedance (xCELLigence), 80 h. The method, boiled down: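 Real-time electrical impedance tracked growth of the human breast line T47D, with the 80 h post-dosing value used. Dosing spanned eight 1:4 steps down from a 100 uM final top concentration, run in duplicate.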

The nature of test [2]: ATG_CRE_CIS: Attagene CIS-FACTORIAL HepG2 Assay for human cAMP Responsive Element (CRE) binding protein 3 (AID 2282926). The conditions noted are these: HepG2 CRE cis-reporter, Attagene multiplexed mRNA; actives raise or lower the signal. The method, boiled down: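 Assay format: transient reporter transfection of HepG2, 24 h treatment, total RNA isolation with DNase I step. Reporter abundance read by fluorescence after PCR and capillary separation; DMSO-normalised gain or loss fitting.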

For test [3], the target named is CCAAT/enhancer-binding protein beta (Homo sapiens) (UniProt P17676). In words: ATG_C_EBP_CIS: Attagene CIS-FACTORIAL HepG2 Assay for human CCAAT/Enhancer Binding Protein (C/EBP) beta (AID 2282927). The conditions noted are these: HepG2 Attagene cis-factorial transcription factor reporter; actives raise or lower the signal. The method, boiled down: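 Changes in reporter mRNA, rather than exogenous chimeric receptor activity, reflect native C/EBP signalling in transfected HepG2 cells dosed for 24 h; transcripts are detected by RT-PCR and capillary electrophoresis.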

Test [4] can be described thus: ATG_CMV_CIS: Attagene CIS-FACTORIAL HepG2 Assay for human CMV (Internal Marker) (AID 2282928).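 Further: endpoint acts as a background internal control marker rather than a target.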 The conditions noted are these: HepG2 CMV promoter reporter, transcription factor profiling; actives raise or lower the signal. The method, boiled down: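 Reporter transcripts from transfected HepG2 cells are isolated after 24 h of chemical dosing, reverse-transcribed and amplified. Fragments labeled with 6-FAM are cut with HpaI and quantified by capillary electrophoresis; DMSO defines baseline.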

For test [5], the target named is Aryl hydrocarbon receptor (Homo sapiens) (UniProt P35869). Kind of test: ATG_Ahr_CIS: Attagene CIS-FACTORIAL HepG2 Assay for human Aryl Hydrocarbon Receptor (Ahr) (AID 2282930). The conditions noted are these: HepG2 AhR cis-factorial reporter transcription; actives raise or lower the signal. The method, boiled down:
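HepG2, transient MRTU (cis) transfection, 24 h exposure. RNA → cDNA → PCR → 6-FAM primer extension → HpaI 2 h 37 C → CE. Fit: bidirectional, DMSO baseline.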

Test [6] in a line: ATG_AP_1_CIS: Attagene CIS-FACTORIAL HepG2 Assay for human Activator Protein 1 (AP-1) (AID 2282931). To be noted: HepG2 Attagene cis-factorial AP-1 reporter mRNA; actives raise or lower the signal. The method, boiled down:
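Bidirectional concentration-response fitting against DMSO controls. Underlying signal: reporter mRNA from cis-promoter constructs in transiently transfected HepG2, measured after 24 h by RT-PCR and capillary electrophoresis.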

Test [7] in a line: ATG_AP_2_CIS: Attagene CIS-FACTORIAL HepG2 Assay for human Activator Protein 2 (AP-2) (AID 2282932). The conditions noted are these: HepG2 AP-2 cis-reporter, Attagene transcription factor profiling; actives raise or lower the signal. In short, it runs like this:
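Transiently transfected HepG2 cells are exposed to chemical for 24 h. Reporter transcripts are then measured as fluorescence following RT-PCR and capillary separation, and gain- or loss-of-signal is fitted relative to DMSO.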

Test [8] in a line: ATG_BRE_CIS: Attagene CIS-FACTORIAL HepG2 Assay for human Bone Morphogenetic Protein (BMP) Response Element (BRE) (AID 2282933). The conditions noted are these: HepG2 BMP response element reporter, Attagene transcription factor profiling; actives raise or lower the signal. In short, it runs like this: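 HepG2 cells transiently transfected with multiplexed cis-element reporter units were dosed with chemical for 24 h. Reporter mRNA was measured by RT-PCR with fluorescent labelling, HpaI digestion and capillary electrophoresis; bidirectional fitting relative to DMSO.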

The target of test [9] is Retinoic acid receptor alpha (Homo sapiens) (UniProt P10276). Kind of test: ATG_DR5_RAR_CIS: Attagene CIS-FACTORIAL HepG2 Assay for human Retinoic Acid Receptor Alpha (RARE), DR5 submotif (AID 2282934). To be noted: HepG2 Attagene cis-factorial RARE DR5 reporter, mRNA; actives raise or lower the signal. In short, it runs like this: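 HepG2, transient cis-reporter transfection, 24 h exposure. mRNA readout: RT-PCR, FAM label, HpaI cut, capillary electrophoresis. DMSO baseline, gain/loss fitting.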

Test [10] deals with Transcription factor E2F1 (Homo sapiens) (UniProt Q01094). Kind of test: ATG_E2F_CIS: Attagene CIS-FACTORIAL HepG2 Assay for human E2F Transcription Factor 1 (AID 2282935). The conditions noted are these: HepG2 Attagene cis-reporter, E2F reporter RNA transcripts; actives raise or lower the signal. In short, it runs like this: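 Fluorescent RT-PCR products, digested with HpaI for 2 h at 37 C, are separated by capillary electrophoresis. Source RNA comes from transfected HepG2 cultures treated for 24 h.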

The nature of test [11]: ATG_E_Box_CIS: Attagene CIS-FACTORIAL HepG2 Assay for human Enhancer Box (E-box) (AID 2282936). To be noted: HepG2 E-box cis-reporter transcription, actives raise or lower the signal. The method, boiled down: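 Fluorescent reporter fragments separated by capillary electrophoresis gave the signal; mRNA came from HepG2 cells transfected with cis-element reporters and treated 24 h. Curves fitted bidirectionally relative to DMSO controls.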

Test [12] is described as follows: ATG_M_61_CIS: Attagene CIS-FACTORIAL HepG2 Assay for M61 Transcription Factor (Internal Marker) (AID 2282937). The conditions noted are these: HepG2 Attagene CIS-FACTORIAL M61 internal marker reporter; actives raise or lower the signal. The method, boiled down:
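Fluorescence from labelled cDNA fragments, separated by capillary electrophoresis, quantifies reporter induction. HepG2 cells bearing transiently transfected cis-promoter MRTUs were incubated with test chemical for 24 h; DMSO defined baseline for gain/loss fitting.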

Test [13] can be described thus: ATG_EGR_CIS: Attagene CIS-FACTORIAL HepG2 Assay for human Early Growth Response 1 (EGR1) (AID 2282938). The conditions noted are these: HepG2 Attagene CIS-FACTORIAL EGR reporter mRNA; actives raise or lower the signal. In short, it runs like this: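 Cell-based multiplex transcription assay: HepG2 carrying transfected cis-element reporter units, 24 h chemical treatment. Fluorescence from capillary electrophoresis of RT-PCR products gives mRNA levels; fitting is bidirectional relative to DMSO.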

Test [14] in a line: ATG_M_19_CIS: Attagene CIS-FACTORIAL HepG2 Assay for M19 Transcription Factor (Internal Marker) (AID 2282939). The conditions noted are these: HepG2 Attagene CIS-FACTORIAL M19 internal marker reporter; actives raise or lower the signal. The method, boiled down:
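HepG2 cells transiently transfected with cis-regulated multiple reporter transcription units were dosed for 24 h; reporter mRNA was quantified by RT-PCR, 6-FAM primer-extension labelling, HpaI digestion and capillary electrophoresis, with bidirectional fitting against DMSO baseline.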

Test [15] is described as follows: ATG_Ets_CIS: Attagene CIS-FACTORIAL HepG2 Assay for human Erythroblast Transformation Specific (ETS) (AID 2282941). To be noted: HepG2 ETS cis-reporter transcription, actives raise or lower the signal. The method, boiled down: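 Bidirectional fit versus DMSO of reporter mRNA signal, detected by RT-PCR and capillary electrophoresis in HepG2 cells transiently transfected with cis-element reporters and dosed 24 h.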

Test [16] has as its target Hepatocyte nuclear factor 3-beta (Homo sapiens) (UniProt Q9Y261). Kind of test: ATG_FoxA2_CIS: Attagene CIS-FACTORIAL HepG2 Assay for human Forkhead box A2 (FOXA2) (AID 2282942). To be noted: HepG2 cis-reporter transcription factor activity, 24 h; actives raise or lower the signal. The method, boiled down: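 In transiently transfected human HepG2 cells, promoter-driven reporter mRNA levels after 24 h chemical exposure are determined via RT-PCR with capillary electrophoresis. DMSO serves as baseline for bidirectional fitting.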

A short description of test [17]: ATG_FoxO_CIS: Attagene CIS-FACTORIAL HepG2 Assay for human Forkhead box O (FoxO) (AID 2282943). To be noted: HepG2 Attagene cis-reporter, FoxO element, mRNA; actives raise or lower the signal. The method, boiled down: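 Human hepatoma HepG2 cells carry transiently introduced reporter transcription units controlled by cis promoter elements. Chemical treatment lasted 24 h, and mRNA signal was compared with DMSO.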

Test [18] can be described thus: ATG_GATA_CIS: Attagene CIS-FACTORIAL HepG2 Assay for human GATA Binding Protein (AID 2282944). The conditions noted are these: HepG2 GATA cis-element reporter, Attagene multiplex mRNA; actives raise or lower the signal. The method, boiled down:
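HepG2 cells transiently transfected with multiplexed cis-element reporter units reflecting endogenous transcription factor activity; reporter mRNA measured after 24 h dosing by RT-PCR, 6-FAM labeling, HpaI digestion and capillary electrophoresis. Bidirectional fitting versus DMSO baseline.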

A short description of test [19]: ATG_ERE_CIS: Attagene CIS-FACTORIAL HepG2 Assay for Estrogen Response Element (ERE) (AID 2282940). The conditions noted are these: HepG2 ERE cis-reporter, Attagene RNA transcript; actives raise or lower the signal. In short, it runs like this: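 HepG2 cells transiently transfected with cis-promoter-driven multiplexed reporter transcription units report endogenous TF activity. After 24 h compound exposure, reporter mRNA is quantified by RT-PCR with capillary electrophoresis fluorescence; bidirectional fitting versus DMSO baseline.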

Inconclusive results are not listed. Active and inactive are the calls of the source. How the source made its calls, unless noted: active means hit-call score of the fitted dose curve at least 0.9, where 1 is the maximum; inactive means score below 0.9.

Chain of CCAAT/enhancer-binding protein beta (Homo sapiens) (P17676 whole entry, looked up): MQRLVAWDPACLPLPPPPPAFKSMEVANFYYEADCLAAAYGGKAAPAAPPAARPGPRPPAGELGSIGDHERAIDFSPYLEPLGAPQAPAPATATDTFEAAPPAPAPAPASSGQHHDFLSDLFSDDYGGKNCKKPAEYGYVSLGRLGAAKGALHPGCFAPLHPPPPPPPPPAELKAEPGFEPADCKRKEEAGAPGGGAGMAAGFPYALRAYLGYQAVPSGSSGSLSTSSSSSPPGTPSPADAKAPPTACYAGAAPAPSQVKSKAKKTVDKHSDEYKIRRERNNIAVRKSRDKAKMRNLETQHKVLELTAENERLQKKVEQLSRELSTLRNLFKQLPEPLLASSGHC
Chain of Hepatocyte nuclear factor 3-beta (Homo sapiens) (Q9Y261 whole entry, looked up): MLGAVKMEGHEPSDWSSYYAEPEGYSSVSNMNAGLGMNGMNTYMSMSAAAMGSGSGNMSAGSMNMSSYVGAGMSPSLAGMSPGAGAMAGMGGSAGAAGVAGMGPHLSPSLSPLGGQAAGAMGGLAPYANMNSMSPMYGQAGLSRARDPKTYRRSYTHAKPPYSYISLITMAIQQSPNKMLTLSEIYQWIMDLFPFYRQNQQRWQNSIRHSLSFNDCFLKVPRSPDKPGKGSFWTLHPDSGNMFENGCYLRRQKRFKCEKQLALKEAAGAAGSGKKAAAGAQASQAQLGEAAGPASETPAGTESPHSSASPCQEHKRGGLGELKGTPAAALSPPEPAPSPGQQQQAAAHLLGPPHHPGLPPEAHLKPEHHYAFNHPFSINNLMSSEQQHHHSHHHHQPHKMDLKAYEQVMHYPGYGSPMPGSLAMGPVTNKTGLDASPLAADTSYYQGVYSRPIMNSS
Chain of Transcription factor E2F1 (Homo sapiens) (Q01094 whole entry, looked up): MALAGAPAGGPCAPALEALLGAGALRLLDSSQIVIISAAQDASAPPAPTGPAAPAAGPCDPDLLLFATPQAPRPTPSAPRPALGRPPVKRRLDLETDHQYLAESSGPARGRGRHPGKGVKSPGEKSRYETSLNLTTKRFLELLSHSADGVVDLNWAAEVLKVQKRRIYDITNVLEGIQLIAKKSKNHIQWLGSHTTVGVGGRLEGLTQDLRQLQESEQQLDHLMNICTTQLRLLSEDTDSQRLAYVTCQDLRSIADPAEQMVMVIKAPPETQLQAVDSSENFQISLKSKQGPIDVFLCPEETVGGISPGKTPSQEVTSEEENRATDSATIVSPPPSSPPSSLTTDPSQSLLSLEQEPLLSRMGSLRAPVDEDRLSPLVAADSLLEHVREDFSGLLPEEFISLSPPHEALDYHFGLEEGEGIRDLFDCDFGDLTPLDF
Chain of Retinoic acid receptor alpha (Homo sapiens) (P10276 whole entry, looked up): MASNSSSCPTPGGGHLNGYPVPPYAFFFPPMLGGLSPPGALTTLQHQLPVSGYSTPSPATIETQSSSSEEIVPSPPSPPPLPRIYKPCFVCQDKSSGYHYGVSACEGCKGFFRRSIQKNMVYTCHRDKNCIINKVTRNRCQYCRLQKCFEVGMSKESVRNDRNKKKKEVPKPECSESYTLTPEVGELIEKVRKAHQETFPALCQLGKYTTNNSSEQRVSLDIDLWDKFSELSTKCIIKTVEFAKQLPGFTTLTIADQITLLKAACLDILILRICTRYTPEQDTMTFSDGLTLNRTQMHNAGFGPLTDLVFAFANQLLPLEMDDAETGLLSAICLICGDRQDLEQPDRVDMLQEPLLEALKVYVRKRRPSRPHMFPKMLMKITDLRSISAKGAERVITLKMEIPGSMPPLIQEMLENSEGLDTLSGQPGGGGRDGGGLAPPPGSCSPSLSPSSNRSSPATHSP
Chain of Aryl hydrocarbon receptor (Homo sapiens) (P35869 whole entry, looked up): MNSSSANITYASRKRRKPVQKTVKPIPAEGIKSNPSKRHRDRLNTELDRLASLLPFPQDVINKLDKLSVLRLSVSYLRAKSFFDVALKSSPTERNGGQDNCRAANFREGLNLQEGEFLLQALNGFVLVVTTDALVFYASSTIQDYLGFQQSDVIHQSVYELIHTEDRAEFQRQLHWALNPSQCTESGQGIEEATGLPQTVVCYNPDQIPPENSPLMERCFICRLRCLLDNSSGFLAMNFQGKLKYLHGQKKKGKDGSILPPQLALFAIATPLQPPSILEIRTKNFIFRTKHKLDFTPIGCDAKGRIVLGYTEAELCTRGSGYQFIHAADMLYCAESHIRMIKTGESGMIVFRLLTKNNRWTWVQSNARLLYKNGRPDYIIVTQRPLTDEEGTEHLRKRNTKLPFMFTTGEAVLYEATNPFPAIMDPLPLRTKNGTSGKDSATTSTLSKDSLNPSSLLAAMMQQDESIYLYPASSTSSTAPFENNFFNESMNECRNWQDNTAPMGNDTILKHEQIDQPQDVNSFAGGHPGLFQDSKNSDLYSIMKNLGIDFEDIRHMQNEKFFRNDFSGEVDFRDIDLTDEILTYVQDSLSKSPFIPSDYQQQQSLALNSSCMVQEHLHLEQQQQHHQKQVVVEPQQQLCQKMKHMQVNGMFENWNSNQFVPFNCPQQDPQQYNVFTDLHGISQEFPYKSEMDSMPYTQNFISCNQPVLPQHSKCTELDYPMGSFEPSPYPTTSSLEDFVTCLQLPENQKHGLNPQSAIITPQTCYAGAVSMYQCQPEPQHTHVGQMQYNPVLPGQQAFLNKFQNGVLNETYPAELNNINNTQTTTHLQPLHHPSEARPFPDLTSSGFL

As usually defined, the AC50 is the concentration giving half of the maximal activity seen. On to `CCCCCC[C@@H](O)C/C=C\CCCCCCCC(=O)OCC(O)CO` (stereo partly drawn), for which the compound was classed as inactive in test [1], in test [2], in test [3], in test [5], in [8] and in test [9]. Moreover, the outcome in [11], in test [12], in [14] and in [16] was inactive. For the same compound, the AC50 in [4] was 131 µM (active); in test [6] it was 75.7 µM (active); in test [7], 158 µM (active); in test [10], 133 µM (active); in [13], 151 µM (active); in test [15], 178 µM (active). The values for the concentration at half-maximal activity (AC50) in test [17] and in test [18] were 178 µM (active) and 128 µM (active), respectively.

In the case of `CCc1cccc(C)c1N(C(=O)CS(=O)(=O)O)C(C)COC` (stereo not drawn), the compound was called inactive in test [1], in test [2], in [3], in test [4], in test [5] and in [6]. The compound was called inactive in test [7], in test [8], in test [9], in test [10], in test [11] and in test [12]. Also, the outcome in test [13], in test [14], in [15], in test [16], in [17] and in test [18] was inactive. For the same compound, the concentration at half-maximal activity (AC50) in test [19] is 27.5 µM (active).

Regarding `CC(C)OC(=O)c1ccccc1`, the compound was classed as inactive in [1], in test [2], in test [3], in test [4], in test [5] and in test [6]. Besides, the compound was called inactive in [7], in test [8], in [9], in test [10], in test [11] and in [12]. The result in test [13], in [14], in test [19], in test [15], in test [16] and in [17] was inactive. The compound was called inactive in test [18].

As to `COc1nccnc1CC(C)C`, the compound was called inactive in test [1], in test [2], in test [3], in test [4], in test [5] and in test [6]. The compound was called inactive in test [7], in [8], in test [9], in test [10], in test [11] and in [12]. Besides, the outcome in [13], in [14], in test [19], in test [15], in test [16] and in test [18] was inactive.

For the compound `CCCSSCCC`, the call in test [1], in test [2], in test [3], in test [4], in test [5] and in test [6] was inactive. The compound was classed as inactive in [7], in test [8], in test [9], in test [10], in test [12] and in [13]. Besides, the call in test [14], in test [19], in test [16], in test [17] and in test [18] was inactive.

Regarding `CCN(CC)c1cccc(C)c1`, the compound was called inactive in test [1], in test [2], in test [3], in test [4], in [5] and in test [6]. Moreover, the result in test [7], in test [8], in test [9], in test [10], in test [11] and in test [12] was inactive. Besides, the call in [13], in [14], in test [19], in test [15], in test [16] and in test [17] was inactive. In addition, the outcome in test [18] was inactive.

Take `N=C1C=CC(=C(c2ccc(N)cc2)c2ccc(N)cc2)C=C1`: the call in [1], in [2], in test [9], in [10], in test [12] and in [16] was inactive. Besides, the half-maximal activity concentration (AC50) in test [3] is 168 µM (active); in test [4] it was 33.4 µM (active); in [5], 8.36 µM (active); in test [7], 24.7 µM (active); in [8], 33.4 µM (active); in test [11], 72.5 µM (active). Moreover, the AC50 is 100 µM (active) in [14], 25.4 µM (active) in test [15], 180 µM (active) in test [17] and 26.2 µM (active) in [18].

For the compound `CCC1COC(=O)O1` (stereo not drawn), the outcome in test [1], in test [2], in test [3], in test [4], in test [5] and in [7] was inactive. The compound was classed as inactive in [8], in [9], in test [10], in test [11], in test [12] and in test [14]. Further, the compound was called inactive in test [19], in test [15], in test [16], in test [17] and in test [18].
